From PubChem BioAssay
PLC-gamma1 inh: PLC-gamma1 (human) inhibition, primary screen. purified PLC-gamma1, fluorogenic substrate, fluorescence. AID 720700. inhibition, % at 12.2 µM. P19174. hit rate 0.84% among 370,000; in the data active = inhibition above about 9.5%
Target sequence (P19174 whole entry, looked up): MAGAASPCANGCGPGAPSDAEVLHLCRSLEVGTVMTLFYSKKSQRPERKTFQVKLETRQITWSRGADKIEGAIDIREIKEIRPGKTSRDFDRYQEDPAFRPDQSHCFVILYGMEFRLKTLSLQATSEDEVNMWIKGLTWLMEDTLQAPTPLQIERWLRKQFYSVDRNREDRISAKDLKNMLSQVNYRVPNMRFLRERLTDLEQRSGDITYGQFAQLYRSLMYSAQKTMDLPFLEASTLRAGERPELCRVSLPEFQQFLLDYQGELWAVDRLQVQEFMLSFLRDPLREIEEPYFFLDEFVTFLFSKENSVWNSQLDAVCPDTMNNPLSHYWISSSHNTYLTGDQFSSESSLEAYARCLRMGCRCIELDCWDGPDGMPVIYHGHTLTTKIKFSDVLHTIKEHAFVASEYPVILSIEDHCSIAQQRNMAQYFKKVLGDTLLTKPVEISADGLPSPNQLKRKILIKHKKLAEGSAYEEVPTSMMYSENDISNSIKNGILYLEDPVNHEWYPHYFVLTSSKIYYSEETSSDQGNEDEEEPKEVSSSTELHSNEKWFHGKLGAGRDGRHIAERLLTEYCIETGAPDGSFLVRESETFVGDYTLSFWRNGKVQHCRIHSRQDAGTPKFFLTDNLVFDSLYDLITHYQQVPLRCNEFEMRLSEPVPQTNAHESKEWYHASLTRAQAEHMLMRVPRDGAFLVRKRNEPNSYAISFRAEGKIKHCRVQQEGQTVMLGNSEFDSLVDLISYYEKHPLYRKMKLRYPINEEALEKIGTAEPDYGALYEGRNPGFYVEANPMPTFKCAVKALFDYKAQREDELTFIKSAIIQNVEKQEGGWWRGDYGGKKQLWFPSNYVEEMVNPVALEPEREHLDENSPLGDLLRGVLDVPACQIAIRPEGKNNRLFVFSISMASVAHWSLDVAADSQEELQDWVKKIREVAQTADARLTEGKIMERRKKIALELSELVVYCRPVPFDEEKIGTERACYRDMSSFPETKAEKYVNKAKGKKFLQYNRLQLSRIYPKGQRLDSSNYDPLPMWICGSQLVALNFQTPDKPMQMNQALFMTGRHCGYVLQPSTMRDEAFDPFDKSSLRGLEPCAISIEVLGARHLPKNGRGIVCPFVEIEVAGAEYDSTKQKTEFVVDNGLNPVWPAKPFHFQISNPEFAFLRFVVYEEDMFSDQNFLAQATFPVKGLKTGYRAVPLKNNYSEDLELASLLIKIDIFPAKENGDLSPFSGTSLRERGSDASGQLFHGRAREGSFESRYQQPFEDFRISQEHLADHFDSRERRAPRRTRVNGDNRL
PLCb3 inh: blocks human PLC-beta3 enzyme activity. hit rate 0.18% among 370,000. Purified PLC-beta3, fluorogenic substrate, fluorescence. inhibition, % at 12.2 µM; in the data active = inhibition above about 11%;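 also: 0% = median of compound wells on plate and 100% = full blocker control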
ADAM17 inh: inhibits human ADAM17; P78536; recombinant ADAM17, EDANS/DABCYL FRET peptide cleavage; inhibition, % at 6.95 µM; hit rate 0.83% among 370,000; AID 720648;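 active = inhibition above the mean of compounds lying between control limits plus 3 SD, set per campaign, cut at about 8.5% in these data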;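 also: 0% = DMSO-only wells as the low control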
ADAM10 inh: inhibitors of human ADAM10; recombinant ADAM10, EDANS/DABCYL FRET peptide cleavage, 3 h; inhibition, % at 7 µM; hit rate 0.62% among 370,000;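 active = inhibition above a per-campaign cutoff equal to the mean of compounds falling between control-based bounds plus 3 SD, cut at about 20% in these data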;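 also: 0% = DMSO wells while the 100% control is not disclosed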
proKLK7 act: proKLK7 (human) activation, primary screen | P49862 | activation, % at 7 µM | hit rate 0.9% among 370,000 | purified proKLK7, EDANS-DABCYL substrate fluorescence; 100% is mature enzyme control, 0% vehicle | AID 652039;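 active = activation above the mean of all tested compounds plus 3 SD, computed per campaign excluding outliers beyond control limits, cut at about 13% in these data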
ADAM10 confirm: human ADAM10 inhibition, confirmation; shares compounds with ADAM10 inh; ADAM10 QFRET peptide cleavage, EDANS fluorescence; inhibition, % at 6.95 µM; hit rate 1% among 2,100;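 active = inhibition above about 20% chosen separately for each screening run, limit read from the data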;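 also: 0% = DMSO wells and 100% = marimastat wells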
ADAM17 ctr: ADAM17 inhibition, counter-screen for ADAM10 exosite hits; shares compounds with ADAM10 inh; ADAM17 QFRET peptide cleavage, EDANS fluorescence; inhibition, % at 6.95 µM; hit rate 0.5% among 2,100; AID 743214;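 active = mean triplicate inhibition above the solvent-only control wells' mean plus 3 SD, cut at about 12% in these data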;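 also: 0% = DMSO wells and 100% = marimastat wells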
ADAM10 counter: counter-screen for ADAM17 exosite inhibitors: inhibitors of human ADAM10; shares compounds with ADAM17 inh; recombinant ADAM10, EDANS/DABCYL FRET peptide cleavage, 3 h; inhibition, % at 6.95 µM; hit rate 47% among 2,900;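 active = mean inhibition over the triplicate runs exceeds the activity threshold set in the earlier primary screen, cut at about 20% in these data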;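 also: 0% = DMSO wells and 100% = marimastat wells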
ADAM17 confirm: human ADAM17 inhibition, confirmation; shares compounds with ADAM17 inh; recombinant ADAM17, EDANS/DABCYL QFRET peptide cleavage; inhibition, % at 6.95 µM; hit rate 65% among 2,900;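 active = mean inhibition across replicates above the hit cutoff set in the primary screen, cut at about 8.5% in these data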;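 also: 0% = DMSO wells and 100% = marimastat wells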
Numbers without * were called inactive; i = inactive; . = no result shown. An excerpt weighted towards active compounds, which were near 2.9% of everything screened.

SMILES	PLC-gamma1 inh	PLCb3 inh	ADAM17 inh	ADAM10 inh	proKLK7 act	ADAM10 confirm	ADAM17 ctr	ADAM10 counter	ADAM17 confirm
CC(C)(C)OC(=O)C[C@@H]1C/C=C\C[C@@H](CC(=O)N(CCO)Cc2ccccc2)C(=O)NCCOC1=O	0.7	1.3	0.4	-0.9	0.7	.	.	.	.
CCc1ccc(CN(C(=O)c2oc3ccccc3c2C)C2CCS(=O)(=O)C2)cc1 (stereo not given)	2.4	3.5	3.2	5.5	0.5	.	.	.	.
CCOc1ccc(CC(=O)NCc2ccc3c(c2)cc(C)n3C)cc1	-31.5	-44.3	-0.8	1.2	0.5	.	.	.	.
O=C(CCNS(=O)(=O)c1ccc2[nH]c(=O)oc2c1)NCc1ccccc1	1.6	1.0	-0.3	-4.1	0.3	.	.	.	.
Cc1ccc(NC(=O)CSc2nn(-c3ccc(Cl)cc3)c(=S)s2)cc1S(=O)(=O)N(C)C	4.3	4.2	9.8*	25.3*	-0.3	8.6	2.7	28.1*	19.5*
CN(C(=O)c1cccc(NC(=O)Cc2ccc(NC(=O)C3CCN(S(=O)(=O)c4cccc([N+](=O)[O-])c4)CC3)cc2)c1)C1CCC1	3.9	4.3	12.4*	19.9*	0.8	-0.4	0.1	23.9*	8.9*
CSc1cccc(NC(=O)/C=C/c2ccc(Cl)cc2)c1	-6.5	-9.7	13.6*	22.2*	0.6	13.1	3.0	44.9*	15.8*
c1ccc(CN2c3ccccc3-c3nc4ccccc4n3C2c2ccccn2)cc1 (stereo not given)	-470.9	i	i	i	-8.4	.	.	.	.
COc1cc(/C=C/C=C2/CC/C(=C/C=C/c3ccc(O)c(OC)c3)C2=O)ccc1O	-32.9	-62.6	16.7*	22.1*	0.2	2.4	1.4	6.3	5.1
NC(=NCCc1c[nH]c2ccccc12)NS(=O)(=O)c1ccc(F)cc1	3.5	-1.3	-1.0	0.4	-0.9	.	.	.	.
O=S(=O)(NCC(c1ccco1)N1CCN(c2ccccc2F)CC1)c1ccc2c(c1)OCCO2 (stereo not given)	2.8	1.0	2.4	7.6	0.6	.	.	.	.
Cc1cccc(NC(=O)c2ccc(NS(=O)(=O)c3cccc4cccnc34)cc2)c1	8.9	-4.7	12.8*	24.1*	0.2	4.1	1.4	23.8*	14.7*
CCCCCCNC(=O)CC(c1ccccc1)c1cc(Br)ccc1O (stereo not given)	0.8	4.5	23.5*	34.7*	0.0	7.4	2.7	41.0*	22.4*
Cc1ccc(-n2nc(C)c3c2OC(N)=C(C#N)C3c2ccc(C)o2)cc1 (stereo not given)	-13.4	-9.0	0.6	4.7	-0.7	.	.	.	.
Cc1cccc(C(=O)NCCC(=O)Nc2nc(C)c(Cc3ccc4c(c3)OCO4)s2)c1	-0.7	-0.3	-1.7	-2.2	0.5	.	.	.	.
CCCCCOC(=O)C1=C(C)N(C)C(=O)NC1c1cc(Br)c(O)c(OC)c1 (stereo not given)	0.9	-7.0	10.5*	20.5*	0.3	-0.7	0.6	7.6	4.9
O=C(CN1CCN(c2ccc(F)cc2)CC1)NC(=O)NCc1ccco1	2.8	-6.3	-2.6	-7.4	0.0	.	.	.	.
CCN(C(=O)CSc1nnc(Nc2cccc(C)c2C)s1)C1CCS(=O)(=O)C1 (stereo not given)	4.2	3.4	-0.8	1.3	-0.5	.	.	.	.
Cc1ccc(C)c(NC(=O)NCc2ccccn2)c1	0.3	-4.2	-17.1	-2.2	-0.4	.	.	.	.
CC(C)(C)C1CCc2nc(NC(=O)Cc3cn4ccsc4n3)sc2C1 (stereo not given)	4.5	4.4	19.5*	22.6*	0.8	3.0	1.5	21.1*	9.7*
Cc1ccc(NC(=O)Cc2ccc(Cl)c(Cl)c2)cc1S(=O)(=O)N(C)C	3.3	0.4	14.7*	28.4*	0.6	3.1	0.8	17.1	9.6*
CCOC(=O)C1=C(C)Nc2ccccc2N=C1NC(=O)Cc1ccc(Br)cc1	1.6	1.7	1.8	6.4	-0.4	.	.	.	.
